Compounds with a hit are over-represented: about 7.5% of the library has one in this group of screens.
FLuc counter – inhibits or activates purified firefly luciferase, miR-21 counter-screen; purified FLuc, Km substrates, luminescence inhibition; Potency, µM (series often up to 57.5 µM), for inactives: at the top dose activity change, negative = inhibition, actives largely listed as inhibitors; hit rate 6.9% among 360,000; AID 588342;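 note: plate controls were vehicle for no effect and reference inhibitor for full effect; nearly all actives have a fitted effect of over 55% in size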
Target sequence (P08659 whole entry, looked up): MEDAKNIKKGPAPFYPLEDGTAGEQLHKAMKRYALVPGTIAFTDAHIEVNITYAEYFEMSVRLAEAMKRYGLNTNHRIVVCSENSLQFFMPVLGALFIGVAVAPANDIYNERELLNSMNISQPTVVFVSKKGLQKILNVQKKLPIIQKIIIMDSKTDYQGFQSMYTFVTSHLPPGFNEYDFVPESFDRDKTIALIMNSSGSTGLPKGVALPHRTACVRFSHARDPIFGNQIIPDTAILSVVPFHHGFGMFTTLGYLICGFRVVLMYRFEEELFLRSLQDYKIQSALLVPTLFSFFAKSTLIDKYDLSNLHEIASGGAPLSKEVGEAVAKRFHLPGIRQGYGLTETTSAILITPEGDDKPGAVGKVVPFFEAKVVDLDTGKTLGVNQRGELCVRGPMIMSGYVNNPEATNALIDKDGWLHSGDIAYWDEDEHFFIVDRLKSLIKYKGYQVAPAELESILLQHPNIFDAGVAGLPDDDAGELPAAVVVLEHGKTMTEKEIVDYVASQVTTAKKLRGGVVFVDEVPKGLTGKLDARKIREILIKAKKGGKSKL
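Purified P. pyralis luciferase, 10 nM final, with Km-level 10 uM D-luciferin and 10 uM ATP in 50 mM Tris acetate pH 7.5, 10 mM Mg acetate, 0.01% Tween-20, 0.05% BSA; 6-point qHTS titration about 60 µM downward; luminescence read.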
ELG1 genotoxic – inducers of genotoxicity in HEK293T ELG1-luciferase cells; HEK293T ELG1-luciferase reporter, luminescence, 16 h; Potency, µM (series often up to 46 µM), for the others: top-dose activity change, positive = activation, hits mostly activators; hit rate 1.3% among 330,000; note: % of control where 0% means no effect; nearly all actives have a fitted effect of over 60% in size
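ELG1-luciferase HEK293T cells, 2,000/well; compound pinned in; 16 hr, 37 °C, 5% CO2; ONE-Glo, 30 min RT; luminescence on CCD imager.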
NPC1 promoter act – NPC1 promoter activation; Huh7 NPC1 promoter luciferase reporter, 24 h; Potency, µM (top dose mostly 9.22 µM), for the others: top-dose activation, actives largely listed as activators; hit rate 2.4% among 320,000; AID 485313; note: % of control where 0% means no effect; nearly all actives have a fitted effect of over 60% in size
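Luminescence from an NPC1 promoter-driven luciferase reporter in stably transfected Huh7 cells was measured after 24 h compound treatment at 37 °C, followed by 10 min ambient incubation with luciferase detection reagent.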
SMN2 splice enh – increases expression of the SMN2 splice variant | HEK293 SMN2-luciferase splicing reporter, luminescence, 30-36 h | Potency, µM (highest dose often 46.1 µM), inactives show at the highest dose activity change, positive = activation, actives largely listed as activators | hit rate 2.8% among 210,000 | AID 1458; note: % of control where 0% means no effect; nearly all actives have a fitted effect of over 55% in size
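HEK293 cells carry an SMN2 […]–luciferase reporter in which exon 7 inclusion puts luciferase in frame. Cells were plated 10-12 h before compound addition, then incubated 30-36 h at 37C. ONE-Glo luminescence was read; sodium butyrate at 4.5 mM final served as control.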
Rab9 promoter act – Rab9 promoter activation; Huh7 Rab9 promoter-luciferase reporter, luminescence, 24 h; Potency, µM (doses to about 9.22 µM), inactives show top-dose activation, negative = inhibition, actives largely listed as activators; hit rate 2.8% among 320,000; note: % of control where 0% means no effect; nearly all actives have a fitted effect of over 60% in size
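Measured in stably transfected Huh7 cells bearing a Rab9 promoter–luciferase construct: 24 h compound treatment at 37 °C, followed by luminescence detection.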
* marks the source's active call; other numbers are inactive results; ? = inconclusive; · = no result shown. Calls come from the whole dose curve; as a rule, active = well fitted curve in the direction sought with a large enough effect; inconclusive = small, poorly fitted or top-dose-only effect, or another doubt; inactive = no such curve, though single readings can be large; an effect the other way counts as inactive or inconclusive. Potency is the fitted concentration of half-maximal effect.

SMILES	FLuc counter	ELG1 genotoxic	NPC1 promoter act	SMN2 splice enh	Rab9 promoter act
CCN(c1ccc(C)cc1C)S(=O)(=O)c1nnc(NC(=O)c2ccc(F)cc2)s1	1.8%	·	·	·	·
O=C(N/N=C/c1c(-c2ccccc2)[nH]c2ccccc12)c1cccnc1	3.01µM*	-1.9%	0.6%	?	15.2%
O=C(O)c1ccc(/C=C(\c2nc3ccccc3[nH]2)c2nc3ccccc3s2)cc1	15.1µM*	-6.8%	1.9%	·	-1.0%
COc1cc(OC)cc(C(=O)O/N=C(\N)c2ccncc2)c1	?	-1.6%	2.1%	-2.1%	-2.0%
COc1ccc(Nc2cc3n(c(=O)n2)CCc2cc(OC)c(OC)cc2-3)cc1	?	14.5%	1.8%	·	0.4%
Cc1c(C(=O)O)cnc2cc(-c3ccc(Cl)cc3)nn12	9.53µM*	?	?	11.2µM*	?
Cc1ccc(NC(=O)CSc2nnc(COc3ccc(Cl)cc3)o2)cc1	-10.1%	·	·	·	·
O=c1c2ccccc2nc2n1CCc1c-2[nH]c2ccccc12	0.953µM*	3.26µM*	2.91µM*	7.94µM*	2.91µM*
O=C(c1ccc(-c2ccc([N+](=O)[O-])cc2)o1)N1CCCCCCC1	10.7µM*	10.8%	?	·	?
COc1ccc(OC)c(CCNC(=O)c2nn(C)c3c2CSc2ccccc2-3)c1	4.5%	·	·	·	·
C[C@H]1OC(=O)CC[C@@H]2[C@]1(C)CCC1[C@@]2(C)CC[C@@]2(C)C3CC(C)(C)CC[C@]3(CO)CC[C@]12C (stereo partly specified)	·	·	·	3.9%	·
Cc1ccnc(NS(=O)(=O)c2ccc(NC(=O)c3nc(SC(C)C)ncc3Cl)cc2)n1	?	·	·	-3.4%	·
Cc1ccc(/C=C2\CCC(C3CCCC3)C2=O)cc1 (stereo unspecified)	0.477µM*	9.2µM*	3.16µM*	22.4µM*	3.55µM*
COCC(C)n1c(C)cc(C(=O)CSc2nnc(Nc3ccccc3F)s2)c1C (stereo unspecified)	16.9µM*	-11.4%	-4.1%	-25.1%	7.3%
COC(=O)CCCC(=O)N1CCC(CCC(=O)NC2CC2)CC1	-0.1%	4.5%	-1.0%	·	-4.6%
Cc1cccc(C)c1NC(=O)CNC(=O)Cc1ccccc1[N+](=O)[O-]	4.5%	-1.6%	1.7%	·	0.1%
CCOc1ccc(-c2cc(CCCC(=O)Nc3cccc(OC)c3)no2)cc1	6.75µM*	4.8%	-19.2%	12.0%	-20.7%
Cc1ccc(-c2cn3ccc(C)cc3n2)cc1	0.151µM*	·	·	0.251µM*	·
CCCC(=O)N1CCN(c2nc3ccc(Cl)cc3s2)CC1	12µM*	?	?	·	?
Cc1ccc(-n2c(C)nn(CCOc3ccccc3)c2=O)cc1	?	?	?	11.2µM*	3.16µM*
O=c1[nH]c(-c2ccco2)nc2sc3c(c12)CCCC3	3.01µM*	9.2µM*	2µM*	1µM*	1.58µM*
c1ccc(-c2cc(N3CCCCC3)ncn2)cc1	10.7µM*	14.6µM*	?	10µM*	2.82µM*
Nc1ccccc1Nc1cc(-c2ccccc2)nn1-c1ccccc1	16.9µM*	7.7%	10.4%	11.8%	15.9%
O=C(NCCCN1CCCC1=O)c1cn(-c2ccccc2)nc1-c1ccccc1	10.7µM*	1.5%	-2.4%	·	-3.6%
CSc1nc(O)c(C(c2ccccc2)c2c(O)nc(SC)[nH]c2=O)c(=O)[nH]1	4.5%	-0.2%	-5.1%	·	4.9%
SMILES	FLuc counter	ELG1 genotoxic	NPC1 promoter act	SMN2 splice enh	Rab9 promoter act
Cc1cc(N2CCOCC2)ccc1/C=C1\NC(=O)N(CC(=O)Nc2ccc(F)cc2)C1=O	?	13.1%	?	18.1%	?
O=C(Nc1cccc(F)c1)N1CCCC2(CCN(C(=O)c3csnn3)CC2)C1	·	·	·	-5.8%	·
COc1ccc(CNC(=O)CCNS(=O)(=O)c2cc(Br)cnc2N)cc1	-0.7%	-12.7%	-1.3%	·	2.6%
COc1ccc(NC(=O)CCCn2nc(C)c3c(C)n(-c4ccccc4)nc3c2=O)cc1	1.1%	0.2%	0.2%	·	-0.9%
COc1ccc(/C=C/C(=O)Nc2cc(=O)n(C)c(=O)n2C)cc1	9.53µM*	13.1%	1.0%	6.6%	-1.3%
FC(F)(F)c1cccc(N2CCN(c3ncnc4c3nc3n4CCCC3)CC2)c1	6.5%	·	·	·	·
COc1ccc2cc3cc(C(=O)NCCN4CCc5ccccc5C4)sc3nc2c1	?	-6.9%	12.0%	-1.9%	20.5%
CN(Cc1ccccc1)C(=O)COC(=O)c1ccc[nH]c1=O	·	-1.2%	·	·	·
O=C(CSc1nc2ccccc2o1)c1ccccc1	10.7µM*	11.1%	?	17.2%	?
Cc1ccc(/C=C/C(=O)N2CCc3ccccc32)o1	1.9µM*	8.2µM*	2.82µM*	·	2.51µM*
Cc1cccc(C)c1NC(=O)CN(C)C(=O)C1CC(=O)N(c2cccc3ccccc23)C1 (stereo unspecified)	0.7%	2.3%	1.5%	·	-6.9%
Cc1ccc(SCc2cn3c(C)csc3n2)cc1	2.13µM*	1.64µM*	0.631µM*	8.91µM*	0.631µM*
Cc1ccc(S(=O)(=O)N2CCN(C(=O)CNC(=O)c3ccc(Br)o3)CC2)cc1	-0.7%	-0.5%	-0.7%	·	-5.6%
O=c1c2ccccc2nc2ccc(NCc3ccco3)nn12	10.7µM*	?	?	14.1µM*	?
Cc1ccc2nc(-c3ccccn3)cc(C(=O)N3CCN(c4ncccn4)CC3)c2c1	19µM*	-12.0%	-1.2%	13.1%	-1.4%
CCOC(=O)N(C)S(=O)(=O)c1ccccc1[N+](=O)[O-]	-2.4%	-3.5%	-6.6%	7.2%	-1.9%
CC(C)CN(C(=O)COC(=O)CN1C(=O)c2ccccc2C1=O)c1c(N)n(Cc2ccccc2)c(=O)[nH]c1=O	0.0%	-1.6%	-1.7%	·	-6.8%
COc1ccc(NC(=O)/C(C#N)=C\c2ccc(-c3cccc(C(=O)O)c3C)o2)cc1	8.49µM*	-1.5%	7.0%	·	22.2%
COc1ccccc1CNC(=O)c1csc2c1CCCC2	-19.4%	2.5%	-0.7%	11.5%	-3.6%
CC(C)c1ccc(NC(=O)C2CCN(S(=O)(=O)c3cccc4nonc34)CC2)cc1	1.8%	·	·	0.2%	·
CCCOc1ccc(/C=N/Nc2ccccn2)cc1OC	3.38µM*	?	?	10µM*	2µM*
Cc1ccc(NC(=O)c2cccs2)cc1	12µM*	13µM*	2.51µM*	?	2.51µM*
Cc1ccc(C)c(NC(=O)CSc2nnc(C3CCCCC3)o2)c1	-3.3%	7.9%	-2.2%	·	-0.5%
CCOc1cc(/C=N\Nc2nc(-c3ccc(C)cc3)c(NC(C)=O)s2)ccc1O	26.9µM*	0.3%	-0.4%	·	-2.6%
c1ccc(-c2cc(-c3ccccc3)n3ncnc3n2)cc1	0.3%	2.8%	-0.6%	-31.1%	-8.7%

Source: PubChem (National Center for Advancing Translational Sciences (NCATS))
